Source: PubChem BioAssay (NCATS)
Inconclusive results are not listed. Where a call stands in place of a potency, no number is given. Active and inactive are the calls of the source. Unless noted, calls come from the whole dose curve; as a rule, active = well fitted curve in the direction sought with a large enough effect; inconclusive = small, poorly fitted or top-dose-only effect, or another doubt; inactive = no such curve, though single readings can be large; an effect the other way counts as inactive or inconclusive.

Experiments:
[1] = Validation screen for small molecules that induce DNA re-replication in MCF 10A normal breast cells (AID 463097); settings: MCF 10A cells, DNA re-replication phenotype imaging; series mostly up to 46.1 µM; note: nearly all actives have a fitted effect of over 60% in size; note: potency is the fitted concentration of half-maximal effect
How it was run: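 Following 48 hr compound incubation (37 C, 5% CO2), MCF 10A cells receive Hoechst for 40 min at 37 C. Nuclei are then scanned (excitation 405 nm, emission 500-530 nm) for total fluorescence intensity.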

[2] = Quantitative high throughput screen for delayed death inhibitors of the malarial parasite plastid, 96 hour incubation (AID 488745); settings: Plasmodium falciparum growth; series mostly up to 28.7 µM; note: nearly all actives have a fitted effect of over 70% in size; note: potency is the fitted concentration of half-maximal effect
How it was run: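 Infected erythrocytes were added to compound in Albumax-supplemented RPMI 1640 at 0.1% parasitemia and 2% hematocrit (final), incubated 96 h at 37 C under 5% CO2, then luciferase reagent was added and luminescence measured.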

[3] = Quantitative high throughput screen for delayed death inhibitors of the malarial parasite plastid, 48 hour incubation (AID 488752); settings: Plasmodium falciparum growth; series mostly up to 28.7 µM; note: nearly all actives have a fitted effect of over 65% in size; note: potency is the fitted concentration of half-maximal effect
How it was run: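 Readout is firefly luciferase luminescence from a reporter integrated into the parasite genome, with lower signal taken as inhibited growth. Infected red cells (0.1% parasitemia, 2% hematocrit final) are cultured with compound for one 48 h cycle at 37 C.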

[4] = target: Ubiquitin carboxyl-terminal hydrolase 2 (Homo sapiens) (UniProt O75604); assay: qHTS Validation Assay for Inhibitors of Ubiquitin-specific Protease USP2a Using CHOP2 as the Reporter (AID 463106); settings: USP2a cleavage of CHOP2 reporter, enzymatic; series mostly up to 38.3 µM
How it was run: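 10nM USP2 core + cpd, 30min RT; add 25nM Ub-CHOP2/25nM substrate; 60min RT; FI 485/531nm. Buffer Tris pH 8.0, CaCl2, BME, CHAPS. Norm. to NEM = 100% inhibition; time-zero read flags fluorescent artifacts.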

[5] = target: DNA polymerase III PolC-type (Bacillus subtilis (strain 168)) (UniProt P13267); assay: qHTS Validation Assay for the Inhibitors of DNA Replication in Gram-Positive Bacteria (AID 485295); settings: Gram-positive bacterial DNA replication assay; series mostly up to 57.1 µM; note: potency is the fitted concentration of half-maximal effect
How it was run: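 Inhibition of DNA synthesis by the reconstituted PolC holoenzyme, monitored through PicoGreen staining of dsDNA formed from ssM13Gori, dNTPs and NTPs, with compound preincubation and room-temperature reaction.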

[6] = target: Tumor susceptibility gene 101 protein (Homo sapiens) (UniProt Q99816); assay: qHTS Validation Assay for Iinhibitors of HIV-1 Budding by Blocking the Interaction of PTAP/TSG101 (AID 485342; calls by dose curve); settings: TSG101-PTAP binding, fluorescence polarization, 4-point titration; series mostly up to 115 µM
How it was run: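 Compound wells held the Tsg101 binding domain (10 uM) and a FITC-conjugated PTAP peptide (50 nM) in buffer at pH 7.5 containing 0.15 M NaCl and 0.01% Tween 20; polarization was recorded after 20 min, r.t.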

[7] = qHTS Validation Assay to Find Inhibitors of Chronic Active B-Cell Receptor Signaling (AID 485345; active = well fitted curve in the direction sought with a large enough effect in the main read-out, with a control signal flat, not every such curve was filed as active; note: potency is the fitted concentration of half-maximal effect); settings: ABC-DLBCL cells, chronic BCR signaling reporter, CBG luciferase; series mostly up to 46.1 µM
How it was run: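 Read-out: ratio of filter-corrected green (IkappaBalpha fusion) to red (native) luciferase signal in doxycycline-induced TMD8 cells after 4 h at 37C. Titration spanned 46 uM–3 nM; Data were normalised to basal cells and 10 uM MG-132 wells.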

[8] = target: Beta-2 adrenergic receptor (Homo sapiens) (UniProt P07550); assay: qHTS validation assay of beta-arrestin-biased ligands of beta2-adrenergic receptor (AID 485366); settings: cell-based beta-arrestin recruitment to ADRB2, qHTS; series mostly up to 46.1 µM
How it was run: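 Values derive from curve-fitted %Activity of a luminescent beta-arrestin recruitment reporter; compounds tested up to 46 microM on Tango cells for 18 hr at 37 degrees C, 5% CO2.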

[9] = target: Thioredoxin reductase 1, cytoplasmic (Rattus norvegicus) (UniProt O89049); assay: qHTS Assay for Substrates of Mammalian Selenoprotein Thioredoxin Reductase 1 (TrxR1) (AID 488772); settings: purified TrxR1, NADPH consumption substrate assay; series mostly up to 57.1 µM;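 note: NADPH fluorescence in the first read after selenite addition and not the 8 min delta; a drop in NADPH fluorescence below the no-compound background marks a TrxR1 substrate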
How it was run: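 Quantitative HTS in Tris-HCl buffer at pH 7.5 with EDTA and Tween-20, using rat TrxR1, 400 uM NADPH and 400 uM selenite (final). A fall in initial NADPH fluorescence relative to background marked substrate behaviour.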

[10] = target: ATP-dependent 6-phosphofructokinase (Trypanosoma brucei brucei) (UniProt O15648); assay: qHTS Validation Assay to Find Inhibitors of T. brucei phosphofructokinase (AID 485368); note: potency is the fitted concentration of half-maximal effect; settings: T. brucei PFK enzyme assay, qHTS 7-point titration; series mostly up to 57.5 µM
How it was run: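 Enzyme reaction in triethanolamine buffer pH 8.0 with 5 mM MgCl2, 0.01% Tween20 and 0.1% BSA; PFK 1.25 nM, F6P 0.5 mM, ATP 0.1 mM, 45 min RT. ADP quantified by ADP-Glo.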

Ubiquitin carboxyl-terminal hydrolase 2 (Homo sapiens), sequence (O75604 whole entry, looked up): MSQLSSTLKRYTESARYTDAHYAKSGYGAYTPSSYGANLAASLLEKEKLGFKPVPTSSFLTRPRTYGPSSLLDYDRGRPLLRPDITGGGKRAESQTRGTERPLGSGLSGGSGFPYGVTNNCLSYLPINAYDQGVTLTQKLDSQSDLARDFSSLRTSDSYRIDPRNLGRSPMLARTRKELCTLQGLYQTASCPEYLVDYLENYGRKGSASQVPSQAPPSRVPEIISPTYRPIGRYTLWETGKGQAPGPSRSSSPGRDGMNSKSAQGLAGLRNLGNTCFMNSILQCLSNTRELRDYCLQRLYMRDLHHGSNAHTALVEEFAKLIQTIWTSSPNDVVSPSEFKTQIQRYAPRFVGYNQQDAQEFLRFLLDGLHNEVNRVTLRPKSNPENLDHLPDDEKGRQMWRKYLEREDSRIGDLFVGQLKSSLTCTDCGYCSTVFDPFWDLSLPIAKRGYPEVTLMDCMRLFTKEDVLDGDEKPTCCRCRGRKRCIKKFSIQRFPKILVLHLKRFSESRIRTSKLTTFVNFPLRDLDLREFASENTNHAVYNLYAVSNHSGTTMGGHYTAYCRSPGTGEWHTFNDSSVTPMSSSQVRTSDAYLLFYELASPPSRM
DNA polymerase III PolC-type (Bacillus subtilis (strain 168)), sequence (P13267 whole entry, looked up): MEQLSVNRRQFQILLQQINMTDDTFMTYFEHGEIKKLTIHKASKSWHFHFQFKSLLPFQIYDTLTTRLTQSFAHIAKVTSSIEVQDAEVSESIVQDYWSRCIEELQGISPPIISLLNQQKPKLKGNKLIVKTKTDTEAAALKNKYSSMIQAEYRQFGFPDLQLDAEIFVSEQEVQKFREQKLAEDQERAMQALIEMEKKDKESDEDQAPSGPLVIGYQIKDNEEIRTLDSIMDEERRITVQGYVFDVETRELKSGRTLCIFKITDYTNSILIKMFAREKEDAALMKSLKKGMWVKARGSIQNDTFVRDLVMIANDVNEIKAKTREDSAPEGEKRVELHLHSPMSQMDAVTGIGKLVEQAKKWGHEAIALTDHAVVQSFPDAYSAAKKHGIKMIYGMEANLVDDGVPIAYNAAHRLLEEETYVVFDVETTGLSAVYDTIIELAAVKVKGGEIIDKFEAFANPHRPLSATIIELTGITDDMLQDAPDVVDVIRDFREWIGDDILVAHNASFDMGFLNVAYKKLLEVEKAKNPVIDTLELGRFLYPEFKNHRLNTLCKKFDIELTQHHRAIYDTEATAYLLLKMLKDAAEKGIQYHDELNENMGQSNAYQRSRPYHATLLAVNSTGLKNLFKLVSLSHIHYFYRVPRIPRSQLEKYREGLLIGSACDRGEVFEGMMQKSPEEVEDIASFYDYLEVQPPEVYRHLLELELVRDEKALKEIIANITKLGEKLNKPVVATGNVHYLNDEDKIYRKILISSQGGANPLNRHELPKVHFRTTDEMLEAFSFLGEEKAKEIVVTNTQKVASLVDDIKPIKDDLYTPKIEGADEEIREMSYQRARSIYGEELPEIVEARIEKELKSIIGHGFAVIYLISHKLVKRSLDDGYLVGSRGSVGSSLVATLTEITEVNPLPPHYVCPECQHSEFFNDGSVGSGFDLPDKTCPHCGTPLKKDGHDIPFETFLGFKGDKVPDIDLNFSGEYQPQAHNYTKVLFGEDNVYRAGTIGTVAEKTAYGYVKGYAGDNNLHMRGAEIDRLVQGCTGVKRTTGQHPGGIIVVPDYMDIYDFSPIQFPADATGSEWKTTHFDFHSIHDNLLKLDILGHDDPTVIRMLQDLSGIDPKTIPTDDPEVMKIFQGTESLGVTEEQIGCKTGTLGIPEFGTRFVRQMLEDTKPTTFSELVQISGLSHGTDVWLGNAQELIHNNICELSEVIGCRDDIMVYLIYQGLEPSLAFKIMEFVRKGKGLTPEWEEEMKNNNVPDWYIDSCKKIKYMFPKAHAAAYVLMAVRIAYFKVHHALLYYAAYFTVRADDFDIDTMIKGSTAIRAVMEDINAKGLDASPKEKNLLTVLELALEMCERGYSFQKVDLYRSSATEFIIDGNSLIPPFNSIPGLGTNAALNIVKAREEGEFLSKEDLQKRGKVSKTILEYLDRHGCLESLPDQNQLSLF
Tumor susceptibility gene 101 protein (Homo sapiens), sequence (Q99816 whole entry, looked up, the tested form may be a part): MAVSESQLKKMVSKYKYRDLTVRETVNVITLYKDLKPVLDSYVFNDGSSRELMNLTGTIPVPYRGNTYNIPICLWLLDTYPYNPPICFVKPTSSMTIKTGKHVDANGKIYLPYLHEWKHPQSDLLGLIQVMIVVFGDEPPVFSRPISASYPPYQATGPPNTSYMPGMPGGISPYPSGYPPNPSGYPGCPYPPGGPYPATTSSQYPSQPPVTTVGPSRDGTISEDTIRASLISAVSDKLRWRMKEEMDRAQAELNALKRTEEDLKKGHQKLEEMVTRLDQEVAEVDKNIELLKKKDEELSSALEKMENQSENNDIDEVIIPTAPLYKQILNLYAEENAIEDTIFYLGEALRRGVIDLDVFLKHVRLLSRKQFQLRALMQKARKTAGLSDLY
ATP-dependent 6-phosphofructokinase (Trypanosoma brucei brucei), sequence (O15648 whole entry, looked up): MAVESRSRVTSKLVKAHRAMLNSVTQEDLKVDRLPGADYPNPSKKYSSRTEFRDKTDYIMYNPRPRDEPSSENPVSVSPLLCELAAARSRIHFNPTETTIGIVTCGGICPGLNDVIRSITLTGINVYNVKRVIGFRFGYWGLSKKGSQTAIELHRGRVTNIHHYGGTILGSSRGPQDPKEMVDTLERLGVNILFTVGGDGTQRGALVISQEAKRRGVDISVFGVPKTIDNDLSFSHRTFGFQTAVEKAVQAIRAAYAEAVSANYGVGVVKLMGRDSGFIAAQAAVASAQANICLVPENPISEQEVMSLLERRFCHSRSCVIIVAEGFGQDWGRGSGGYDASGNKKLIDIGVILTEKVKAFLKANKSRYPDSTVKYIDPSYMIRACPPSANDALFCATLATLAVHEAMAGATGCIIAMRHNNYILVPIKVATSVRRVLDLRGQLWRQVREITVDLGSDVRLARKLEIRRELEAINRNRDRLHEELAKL
Beta-2 adrenergic receptor (Homo sapiens), sequence (P07550 whole entry, looked up): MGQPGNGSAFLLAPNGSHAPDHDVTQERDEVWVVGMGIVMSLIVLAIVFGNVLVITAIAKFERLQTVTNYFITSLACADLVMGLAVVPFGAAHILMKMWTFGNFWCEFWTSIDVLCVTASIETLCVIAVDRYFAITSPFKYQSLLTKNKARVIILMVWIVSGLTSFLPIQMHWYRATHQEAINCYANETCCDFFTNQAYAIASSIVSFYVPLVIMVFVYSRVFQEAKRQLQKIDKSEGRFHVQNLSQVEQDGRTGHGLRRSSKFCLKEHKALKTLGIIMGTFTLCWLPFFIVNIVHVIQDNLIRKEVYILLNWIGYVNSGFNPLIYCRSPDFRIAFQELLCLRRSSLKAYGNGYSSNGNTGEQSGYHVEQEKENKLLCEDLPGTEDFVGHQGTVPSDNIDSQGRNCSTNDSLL
Thioredoxin reductase 1, cytoplasmic (Rattus norvegicus), sequence (O89049 whole entry, looked up): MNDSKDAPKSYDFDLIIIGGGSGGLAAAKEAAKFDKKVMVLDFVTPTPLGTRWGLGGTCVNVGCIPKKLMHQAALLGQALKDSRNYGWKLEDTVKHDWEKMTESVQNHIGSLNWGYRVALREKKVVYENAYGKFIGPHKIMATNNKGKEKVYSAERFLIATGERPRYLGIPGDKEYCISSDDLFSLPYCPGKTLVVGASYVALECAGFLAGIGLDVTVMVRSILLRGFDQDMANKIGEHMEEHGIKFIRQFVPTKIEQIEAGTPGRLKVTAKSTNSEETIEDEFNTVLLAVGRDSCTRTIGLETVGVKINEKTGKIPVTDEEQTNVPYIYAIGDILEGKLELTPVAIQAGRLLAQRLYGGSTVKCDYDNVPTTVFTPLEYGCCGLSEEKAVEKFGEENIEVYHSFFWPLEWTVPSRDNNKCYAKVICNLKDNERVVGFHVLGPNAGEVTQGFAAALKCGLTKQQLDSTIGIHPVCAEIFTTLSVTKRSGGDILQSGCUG

Compound	Potency [1]	Potency [2]	Potency [3]	outcome [4]	Potency [5]	outcome [6]	Potency [7]	outcome [8]	outcome [9]	Potency [10]
O=C(NCC1CCCCN1)c1cc(OCC(F)(F)F)ccc1OCC(F)(F)F (stereo not given)	inactive	inactive	inactive	–	–	–	–	–	–	–
O=c1ccc2ccc(O)c(O)c2o1	inactive	14.7 µM (active)	–	inactive	inactive	inactive	inactive	inactive	inactive	–
O=c1c(O)c(-c2ccc(O)cc2O)oc2cc(O)cc(O)c12	inactive	inactive	inactive	–	18.9 µM (active)	inactive	inactive	inactive	inactive	–
COc1cc2nc(N3CCN(C(=O)C4CCCO4)CC3)nc(N)c2cc1OC (stereo not given)	inactive	–	inactive	inactive	inactive	inactive	–	inactive	inactive	inactive
COc1ccccc1N1CCN(CCN(C(=O)C2CCCCC2)c2ccccn2)CC1	inactive	inactive	inactive	inactive	inactive	inactive	inactive	inactive	inactive	inactive
CN(C)CCCC1(c2ccc(F)cc2)OCc2cc(C#N)ccc21 (stereo not given)	inactive	inactive	inactive	inactive	inactive	inactive	inactive	inactive	inactive	–
NC(=NCc1ccccc1)NC(=O)c1nc(Cl)c(N)nc1N	–	2.62 µM (active)	2.94 µM (active)	inactive	inactive	inactive	–	inactive	inactive	inactive
O=C1c2ccccc2-c2n[nH]c3cccc1c23	inactive	4.65 µM (active)	–	inactive	inactive	inactive	–	inactive	inactive	–
Nc1nc(N)c(N=O)c(OCC2CCCCC2)n1	–	–	–	inactive	inactive	inactive	–	inactive	inactive	inactive
Oc1ccc(-c2nc(-c3ccc(F)cc3)c(-c3ccncc3)[nH]2)cc1	–	inactive	inactive	inactive	inactive	inactive	–	inactive	inactive	inactive
O=C1NC(=O)C(c2ccccc2[N+](=O)[O-])=C1Nc1ccc(O)c(Cl)c1	–	–	inactive	inactive	inactive	inactive	inactive	inactive	inactive	–
CC(=O)O[C@H]1C(=O)[C@@]2(C)C([C@H](OC(=O)c3ccccc3)[C@]3(O)C[C@H](OC(=O)[C@H](O)[C@@H](NC(=O)c4ccccc4)c4ccccc4)C(C)=C1C3(C)C)[C@]1(OC(C)=O)CO[C@@H]1C[C@@H]2O (stereo not given in full)	0.0224 µM (active)	0.117 µM (active)	0.117 µM (active)	inactive	inactive	inactive	inactive	inactive	inactive	inactive
Nc1ccn([C@@H]2O[C@H](CO)[C@@H](O)C2O)c(=O)n1 (stereo not given in full)	–	–	–	inactive	inactive	inactive	inactive	inactive	inactive	–
CC(C)c1ccc2c(c1)c(SC(C)(C)C)c(CC(C)(C)C(=O)O)n2Cc1ccc(Cl)cc1	10 µM (active)	7.38 µM (active)	13.1 µM (active)	–	21.2 µM (active)	inactive	–	inactive	–	inactive
C[C@@H](N)C1CCC(C(=O)Nc2ccncc2)CC1 (stereo not given in full)	inactive	inactive	inactive	inactive	inactive	inactive	inactive	inactive	inactive	–
O=Nc1c(-c2c(O)[nH]c3cc(Br)ccc23)[nH]c2ccccc12	inactive	4.65 µM (active)	10.4 µM (active)	inactive	inactive	inactive	–	inactive	inactive	–
Oc1ccc2ccccc2c1SSc1c(O)ccc2ccccc12	–	–	–	–	inactive	inactive	inactive	inactive	inactive	inactive
CC1(C)NC(=O)N(c2ccc([N+](=O)[O-])c(C(F)(F)F)c2)C1=O	inactive	inactive	inactive	inactive	inactive	inactive	inactive	inactive	inactive	inactive
O=c1cc(N2CCOCC2)oc2c(-c3ccccc3)cccc12	–	–	inactive	inactive	inactive	inactive	2.59 µM (active)	inactive	inactive	–
NNc1nncc2ccccc12	inactive	–	–	inactive	inactive	inactive	inactive	inactive	–	inactive

Compound	Potency [1]	Potency [2]	Potency [3]	outcome [4]	Potency [5]	outcome [6]	Potency [7]	outcome [8]	outcome [9]	Potency [10]
Cc1cc(O)c2c(c1)C(=O)c1cc(O)cc(O)c1C2=O	–	inactive	inactive	inactive	–	inactive	–	inactive	inactive	–
COc1cc2c(cc1OC)C1CC(=O)C(CC(C)C)CN1CC2 (stereo not given)	–	–	–	inactive	inactive	inactive	–	inactive	inactive	–
O=C(O)c1cccnc1Nc1cccc(C(F)(F)F)c1	–	inactive	inactive	inactive	inactive	inactive	–	inactive	inactive	–
O=C(CCc1ccc(O)cc1)c1c(O)cc(O)cc1O	inactive	inactive	inactive	inactive	inactive	inactive	inactive	inactive	inactive	inactive
CNC[C@H](O)c1ccc(O)c(O)c1	inactive	inactive	inactive	inactive	inactive	inactive	inactive	–	inactive	–
COc1ccc2cc([C@H](C)C(=O)O)ccc2c1	inactive	inactive	inactive	inactive	inactive	inactive	inactive	–	inactive	–
CCN(CC)C(=S)SSC(=S)N(CC)CC	–	–	–	inactive	inactive	inactive	–	inactive	inactive	–
O=C1c2c(O)cc(O)cc2OC(c2ccc(O)c(O)c2)C1O (stereo not given)	–	–	inactive	inactive	inactive	inactive	inactive	inactive	inactive	–
Cc1c(OCC(F)(F)F)ccnc1CS(=O)c1nc2ccccc2[nH]1 (stereo not given)	inactive	–	–	inactive	inactive	inactive	inactive	inactive	inactive	–
OC(CN1CCN(c2cccc(Cl)c2)CC1)C(c1ccccc1)c1ccccc1 (stereo not given)	–	inactive	inactive	inactive	inactive	inactive	inactive	inactive	–	inactive
O=C(c1ccccc1)c1ccc2n1CCC2C(=O)O (stereo not given)	inactive	inactive	inactive	inactive	inactive	inactive	inactive	inactive	–	inactive
CCOC(=O)C(C)Oc1cccc2c(=O)n(CC(=O)Nc3ccc4c(c3)OCCO4)ccc12 (stereo not given)	–	–	–	inactive	inactive	inactive	–	inactive	inactive	inactive
Cc1nc2n(c(=O)c1CCN1CCC(c3noc4cc(F)ccc34)CC1)CCCC2	inactive	inactive	inactive	–	–	–	–	–	–	–
CC(=O)N1CCN(c2ccc(OC[C@H]3CO[C@](Cn4ccnc4)(c4ccc(Cl)cc4Cl)O3)cc2)CC1	–	–	–	inactive	inactive	inactive	–	inactive	inactive	inactive
O=c1c(O)c(-c2cc(O)c(O)c(O)c2)oc2cc(O)cc(O)c12	inactive	inactive	inactive	–	15 µM (active)	inactive	inactive	inactive	inactive	3.01 µM (active)
Nc1nc(OCc2ccccc2)c2[nH]cnc2n1	inactive	inactive	inactive	inactive	inactive	inactive	–	inactive	inactive	–
NCCCCNCCCN	inactive	inactive	inactive	inactive	inactive	inactive	inactive	inactive	inactive	inactive
C[C@H](Cc1ccc(O)c(O)c1)[C@@H](C)Cc1ccc(O)c(O)c1	–	13.1 µM (active)	–	inactive	–	inactive	–	inactive	inactive	–
Cc1cccc(C#Cc2ccccc2)n1	inactive	–	–	inactive	inactive	inactive	inactive	–	inactive	–
CC1(C)C(=O)N(CCN2CCC(C(=O)c3ccc(F)cc3)CC2)c2ccccc21	–	–	–	inactive	inactive	inactive	–	inactive	inactive	–
